Experimental data taken from PubChem BioAssay AID932 (The Scripps Research Institute Molecular Screening Center, 2007).
Among all 200,000 compounds or so, about 5,100 (2.5%) were called active. For the sample, actives were picked, then their nearest neighbours and some compounds at random. Unmarked numbers belong to inactive results.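 The calls were made as follows: active = activation above the screen-wide mean activation plus 3 SD (cut at about 130% in these data); inactive = the rest.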

Experiment: STAT1 signaling activators, primary screen, cell-based, HTS, luciferase reporter (AID 932);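 also: raw ratio to IFN-gamma control signal so 100% means no change and 0% no light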
Conditions: NIH 3T3 STAT1-luciferase reporter, IFN-gamma, luminescence; at 5.5 µM; hits give high values; 100% = IFN-gamma alone, no compound

| Structure (SMILES) | activation (% of control) |
| --- | --- |
| COc1cccc(C(=O)Nc2nc3ccc(S(C)(=O)=O)cc3s2)c1 | 119% |
| CCOc1ccc(NC(=O)CN(C)CC(=O)NC(C)c2ccccc2)cc1OCC (configuration not stated) | 99.4% |
| O=C(CCN1CCCCC1)N=Nc1c(O)[nH]c2ccccc12 | 93.5% |
| COc1ccc(-c2cc(C(=O)NC(Cc3c[nH]c4ccccc34)C(=O)O)c(C)o2)cc1OC (configuration not stated) | 93.3% |
| CCOC(=O)c1sc2nc(SC)nc(-c3ccccc3)c2c1N | 90% |
| CC1=CC2=NC(=O)CC(C)(C(=O)N(CC(=O)NC(C)(C)C)Cc3ccccc3)N2C=C1 (configuration not stated) | 106% |
| COC(=O)c1cc(NC(=O)C2C3C=CC(C3)C2C(=O)O)cc(C(=O)OC)c1 (configuration not stated) | 101% |
| Cc1ccc(O)c(CCc2ccccc2)n1 | 104% |
| O=C(Cc1cccc2ccccc12)NCCC1=CCCCC1 | 101% |
| O=C(/C=C/c1ccc(N2CCOCC2)cc1)c1ccccc1 | 129% (active) |
| O=C(CSc1nnc(-c2cnccn2)n1Cc1ccco1)c1ccc(Cl)c(Cl)c1 | 94.7% |
| O=C(Nc1ccn(Cc2ccccc2)n1)c1n[nH]c([N+](=O)[O-])c1Cl | 121% |
| CC(=O)Nc1ccc(S(=O)(=O)NC2(C(F)(F)F)C(=O)Nc3c2c(=O)[nH]c(=O)n3Cc2ccccc2)cc1 (configuration not stated) | 108% |
| CN(C)S(=O)(=O)Oc1ccccc1C(=O)Nc1ccccc1Cl | 91.9% |
| COc1ccc(/C=C/C(=O)Nc2ccc(C34CC5CC(CC(O)(C5)C3)C4)cc2)cc1OC | 141% (active) |
| O=C(Nc1cccc(C(F)(F)F)c1)c1cnccn1 | 110% |
| COc1ccc(-c2csc(NC(=O)COC(=O)Cc3ccc(Cl)cc3Cl)n2)cc1 | 112% |
| NS(=O)(=O)c1ccc(NC(=S)NNC(=O)c2cccs2)cc1 | 104% |
| O=C(CSc1cccc[n+]1[O-])NCCCc1ccccc1 | 91.9% |
| c1ccc(CSc2nnc(-c3ccco3)c(-c3ccco3)n2)cc1 | 97.8% |
| CCCCN1C(=O)CCC(C(=O)O)C1c1ccc(OC)cc1 (configuration not stated) | 107% |
| CCOC(=O)C1CCN(c2ccc(C(=O)O)cc2[N+](=O)[O-])CC1 | 98.3% |
| COc1ccc(/C=C/C(=O)N2CCCC2)cc1OC | 84.7% |

| Structure (SMILES) | activation (% of control) |
| --- | --- |
| O=C(O)Cc1sc(-c2ccccc2)nc1-c1cccs1 | 108% |
| Cc1cccc(/C(N)=N/OC(=O)c2ccccc2Cl)c1 | 138% (active) |
| COc1ccc(-c2nn(-c3ccccc3)cc2/C=C\C(=O)N2CCOCC2)cc1[N+](=O)[O-] | 102% |
| Cc1ccc(SCCN2C(=O)NC(C)(C)C2=O)cc1 | 103% |
| Cc1ccc(N/C=C/C(=O)c2ccccc2)cc1C | 142% (active) |
| Cc1ccc(C(=O)NC2CCN(C(=O)N3CCOCC3)CC2)cc1 | 98.8% |
| COc1cc2c3c(c1)/C(=C1/SC(=S)NC1=O)C(=O)N3C(C)(C)C=C2C | 98.1% |
| COc1ccc2[nH]c(=O)c(-c3noc(-c4ccc(F)cc4)n3)cc2c1 | 114% |
| C/C(=N\NC(=O)c1cccc(N2CCCC2=O)c1)c1ccc(N)cc1 | 113% |
| CCOC(=O)N/N=C/c1cccnc1 | 102% |
| CCN(CC)C(=O)CSc1nc2ccccc2o1 | 110% |
| COc1ccc(CCNC(=O)COC(=O)/C=C/c2cccs2)cc1OC | 90.8% |
| Cc1ccc(C)c(-n2ccnc2SCC(N)=O)c1 | 102% |
| CC(C)(C)n1nc2c(c1NC(=O)c1cc3ccccc3o1)CSC2 | 97.4% |
| Clc1ccc(-c2ncc3ccccn23)c(Cl)c1 | 112% |
| CN(CC(=O)Nc1ccccc1[N+](=O)[O-])Cc1ccc(Br)cc1 | 97.7% |
| COc1ccc(-c2nnc3ccc(SCc4ccccc4)nn23)cc1 | 96.5% |
| COC(=O)[C@H]1Cc2cnoc2C[C@]1(C)C(=O)O | 106% |
| CCn1c(C)nc2cc(C(=O)NNS(=O)(=O)c3ccc(C)cc3C)ccc21 | 95% |
| O=C(NCCc1c[nH]c2ccccc12)c1cc2ccccc2oc1=O | 143% (active) |
| Cc1cccc(NC(=O)c2ccccc2NC(=O)C(C)(C)C)n1 | 95.8% |
| Cc1ccc(S(=O)(=O)N2CCOCC2)cc1C(=O)OC1CCCCC1=O (configuration not stated) | 97% |
| CCOC(=O)c1cc2c(=O)n3ccccc3nc2n(CC(C)C)c1=NC(=O)c1c(-c2c(F)cccc2Cl)noc1C | 89.8% |

| Structure (SMILES) | activation (% of control) |
| --- | --- |
| CSc1ccc(/C=N/NC(=O)c2cccc(Cl)c2)cc1 | 150% (active) |
| Cc1nc(-c2ccccc2)sc1C(=O)/C=C/c1ccccc1 | 105% |
| O=C(Nc1ccc(Cl)cn1)c1cnn2cccnc12 | 153% (active) |
| CCCCNC(=O)Nc1c(C)cc(SC#N)cc1C | 97.9% |
| CC(=O)Nc1ccc(NC(=S)NC(=O)/C=C/c2ccccc2)cc1 | 87.3% |
| COc1ccc(N2CCN(C(=S)Nc3ccc(S(N)(=O)=O)cc3)CC2)cc1 | 89.8% |
| O=C(c1cc(-c2ccccc2O)on1)N1CCCC1 | 108% |
| COc1cc(C(=O)N2C(=O)c3cccc(N)c3C2=O)cc(OC)c1OC | 104% |
| O=C(c1cc(-c2cccs2)on1)N1CCCCC1 | 162% (active) |
| O=c1oc2ccccc2cc1-c1csc(Nc2ccc(O)cc2)n1 | 117% |
| COc1ccc(-c2csc(N3CCN(Cc4ccc5c(c4)OCO5)CC3)n2)cc1 | 101% |
| Oc1oc(-c2ccccc2Br)nc1/C=N/c1ccccn1 | 131% (active) |
| Fc1cccc(Cl)c1CSc1ccc(-c2ccco2)nn1 | 126% |
| CC1(C)CC(=O)C2=C(C1)Nc1cc(C(=O)c3ccccc3)ccc1NC2c1ccccn1 (configuration not stated) | 104% |
| CN(c1ccccc1)S(=O)(=O)c1ccc(Cl)c(C(=O)NCCc2c[nH]c3ccccc23)c1 | 95% |
| Cc1ccccc1Nc1nc(N)nc(CSc2nnc3ccccn23)n1 | 120% |
| Cc1cc(C)c(C#N)c(N2CCC(C(N)=O)CC2)n1 | 98.4% |
| COC(=O)CCC(=O)N1CCCC(CO)(Cc2ccccc2)C1 (configuration not stated) | 146% (active) |
| O=C(NCCCn1ccnc1)c1cc(-c2ccccc2)on1 | 161% (active) |
| CCS(=O)(=O)n1nc(-c2ccc(OC)cc2)nc1SC | 112% |
| COC(=O)c1ccc(NCC(=O)c2ccccc2)cc1 | 133% (active) |
